# Where “and” joins values, the source holds several entries; their conditions need not be identical. Equal values may be shown once. Read-outs that look alike come from different tables or passages of the source.
# What was measured:
# [1] = system: T1, PFTK1; details: concentration: 1 μM, replicates: in singlicate, n = 1
# T1 construct: gene CDK14
# [2] = system: PHKG1; details: concentration: 1 μM, replicates: in singlicate; n = 1
# [3] = system: PHKG2; details: concentration: 1 μM, replicates: in singlicate, n = 1
# [4] = system: PIK3C2B; details: concentration: 1 μM, replicates: in singlicate; n = 1
# [5] = system: PIK3C2G; details: concentration: 1 μM, replicates: in singlicate, n = 1
# [6] = system: PIK3CA; details: concentration: 1 μM, replicates: in singlicate; n = 1
# [7] = system: PIK3CB; details: concentration: 1 μM, replicates: in singlicate; n = 1
# [8] = system: PIK3CD; details: concentration: 1 μM, replicates: in singlicate, n = 1
# [9] = system: PIK3CG; details: concentration: 1 μM, replicates: in singlicate; n = 1
# [10] = system: T2, PIK4CB; details: concentration: 1 μM, replicates: in singlicate, n = 1
# T2 construct: gene PI4KB
# 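Note: KINOMEscan kinase panel screen.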
Compound,%Inh [1] [%],%Inh [2] [%],%Inh [3] [%],%Inh [4] [%],%Inh [5] [%],%Inh [6] [%],%Inh [7] [%],%Inh [8] [%],%Inh [9] [%],%Inh [10] [%],%Inh ([1]; 1 µM),%Inh ([3]; 1 µM),%Inh ([5]; 1 µM),%Inh ([8]; 1 µM),%Inh ([10]; 1 µM)
c1ccc(-c2cc(-c3c[nH]nc3-c3ccccn3)ccn2)cc1 [GW576604],39,0,0,0,0,0,0,0,0,0,,,,,
Cc1cccc(-c2nc(-c3ccc(S(C)(=O)=O)cc3)sc2-c2ccncc2)c1,0,0,0,0,49,20,1,25,10,0,,,,,
CSc1ccc(-c2cc3ncnc(SCC(=O)O)c3s2)cc1,3,0,0,0,0,0,0,8,2,0,,,,,
Fc1ccc(-c2ncn(CCCN3CCOCC3)c2-c2cccnc2)cc1 [SB-211743],0,3,0,0,0,10,0,0,0,17,,,,,
CC(C)(CN)c1nc(-c2ccc(Cl)c(O)c2)c(-c2ccncc2)[nH]1.O=C(O)C(F)(F)F [SB-477794],,0,,0,,0,0,,0,,6% and 3%,12% and 0%,0% and 5%,20% and 5%,25% and 0%
Cc1nnc(-c2ccc(C)c(-c3ccc(C(=O)Nc4ccc(NS(C)(=O)=O)cc4)cc3)c2)o1 [GW702865],14,2,0,0,0,0,0,10,0,0,,,,,
CCCCCc1nc2c(N)ncnc2n1CCCCC [SKF-97255],2,9,0,0,0,14,0,0,15,1,,,,,
COCCNC(=O)c1ccc(-c2cc(C(=O)NC3CC3)cc(F)c2C)cc1 [GW868318],18,6,0,0,38,28,49,42,29,40,,,,,
O=C(NOCC1CC1)c1ccc(F)c(F)c1Nc1ccc(I)cc1Cl,0,0,0,0,0,15,0,0,0,100,,,,,
Cl.Nc1ncnc2occ(-c3ccc(NC(=O)Nc4cc(C(F)(F)F)ccc4F)cc3)c12 [SB-707548],79,0,8,0,23,0,8,27,6,0,,,,,
Fc1ccc(-c2ncn(CCCN3CCOCC3)c2-c2ccccn2)cc1 [SB-211742],0,50,0,0,0,0,0,0,0,0,,,,,
Cc1nnc(-c2ccc3ncc(-c4ccc(S(C)=O)cc4)n3c2)o1 (stereo not shown),0,20,0,13,28,3,64,0,3,0,,,,,
Cc1c(Cn2c(C)nn3c(=O)cc(N4CCOC(C)C4)nc23)cccc1C(F)(F)F (stereo not shown) [GSK2344444],48,0,0,31,24,5,97.4,92.7,64,0,,,,,
CNc1ncnc2[nH]ncc12 [SKF-18355],0,0,0,3,0,1,0,0,5,17,,,,,
COc1ccc(S(=O)(=O)NC2CCN(c3cc(C)nc(Nc4cccc(C#N)c4)n3)CC2)cc1.O=C(O)C(F)(F)F [GSK1653539],11,0,9,12,0,6,100,0,33,0,,,,,
O=C(NCCNc1ccnc(Nc2ccc(F)cc2)n1)c1cc2ccccc2s1 [GSK1379874],0,0,0,0,0,0,0,0,0,0,,,,,
Cl.Oc1cccc(Nc2ccnc3cc(-c4ccncc4)ccc23)c1 [GW494601],12,0,0,13,2,0,0,22,0,0,,,,,

Compound,%Inh [1] [%],%Inh [2] [%],%Inh [3] [%],%Inh [4] [%],%Inh [5] [%],%Inh [6] [%],%Inh [7] [%],%Inh [8] [%],%Inh [9] [%],%Inh [10] [%],%Inh ([1]; 1 µM),%Inh ([3]; 1 µM),%Inh ([5]; 1 µM),%Inh ([8]; 1 µM),%Inh ([10]; 1 µM)
NS(=O)(=O)c1cccc(-c2ccc3nccc(-c4cccc(S(N)(=O)=O)c4)c3c2)c1 [GW867253],0,0,5,58,52,38,24,39,88,99.1,,,,,
C[C@@H](Oc1cc(-n2cnc3ccc(NC(=O)NC(C)(C)C)cc32)sc1C(N)=O)c1ccccc1Cl [GSK346294],24,0,13,0,0,3,5,0,6,0,,,,,
CCc1nc(-c2cccc(C)c2)c(-c2ccnc(NCc3ccccc3)c2)s1,1,0,22,0,18,0,16,0,0,0,,,,,
O=c1cc(N2CCOCC2)nc2n(Cc3cccc(F)c3)ccn12 [GSK2297430],12,0,0,0,0,0,99,6,0,0,,,,,
O=C(Nc1cccc(-c2nn3ncccc3c2-c2ccnc(Nc3cccc(C(F)(F)F)c3)n2)c1)c1c(F)cccc1F [GSK299495],11,0,0,0,0,0,0,25,0,0,,,,,
Fc1ccc(-c2nn3c(OCC(F)(F)F)cccc3c2-c2ccncc2)cc1 [GW514784],3,0,0,0,0,0,0,30,0,0,,,,,
Cc1cccc(Cn2ccn3c(=O)cc(N4CCOCC4)nc23)c1 [GSK2297542],15,1,8,4,0,12,100,52,10,0,,,,,
Cn1cc(-c2ccc3c(c2)CCN3C(=O)Cc2ccccc2Cl)c2c(N)ncnc21 [GSK2608885],8,1,0,0,0,0,11,30,3,8,,,,,
COc1ccc(Nc2ncc(C#N)c(Nc3ccccc3C(N)=O)n2)cc1N1CCN(C)CC1.Cl [GSK1558669],99.4,89,85,0,0,0,0,0,0,15,,,,,
COc1ccc(CNC(=O)NC2CCN(c3ccnc(Nc4ccc(OC)cc4)n3)C2)cc1 (stereo not shown) [GSK1379727],9,0,0,0,0,0,0,26,0,2,,,,,
CC(=O)Nc1ccc(COc2ccc(Nc3ccnc4cc(-c5ccccn5)ccc34)cc2)cc1.Cl [GW440148],25,0,0,0,0,2,100,7,14,16,,,,,
Nc1nc(-c2ccc3c(N)n[nH]c3c2)cc(N2CCCC2)n1 [GSK2227430],0,0,0,0,0,0,0,0,0,14,,,,,
COC(=O)Nc1nc2cc(Oc3ccc(NC(=O)Nc4cc(F)ccc4F)cc3)ccc2[nH]1.Cl [GW701424],19,0,0,0,0,0,0,0,0,0,,,,,
c1ccc(-c2n[nH]cc2-c2ccnc3ccccc23)nc1 [GW271431],25,0,0,0,0,0,0,5,0,0,,,,,
O=C(Nc1n[nH]c2cc(-c3cccc(F)c3)ccc12)C1CC1 [SB-735464],3,0,0,19,20,0,4,14,16,18,,,,,
NS(=O)(=O)CCc1cccc(Nc2nccc(-c3c(-c4cccc(NC(=O)c5c(F)cccc5F)c4)nn4ccccc34)n2)c1 [GSK336735],26,0,4,0,0,0,0,0,0,0,,,,,
CN(C1=C(c2ccccc2)C(=O)NC1=O)c1ccccc1 [SB-334860],21,0,0,0,3,0,25,7,10,13,,,,,

# From PMC5540273 (PLoS ONE, 2017)
